# Sampled rows, rich in hits. Any-hit rate of the full collection: about 15%.
# VP16 counter = inhibits Gal4-VP16 luciferase reporter, ROR gamma counter-screen. Drosophila S2 Gal4-VP16 UAS-luciferase, luminescence, 20 h. Potency, µM (series often up to 53.6 µM), for inactives: at the highest dose activity, negative = inhibition, actives largely listed as inhibitors. hit rate 3.5% among 310,000. AID 2546;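 also: Gal4-VP16 expression switched on by copper sulfate through the metallothionein promoter; nearly all actives have a fitted effect of over 50% in size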
# DT40 TDP1 no CPT = qHTS for Inhibitors of human tyrosyl-DNA phosphodiesterase 1 (TDP1): qHTS in cells in absence of CPT. DT40 Tdp1-/- hTDP1 cells, no CPT, ATP luminescence, 48 h. Potency, µM (doses to about 46.2 µM), inactives show top-dose activity change, negative = growth inhibition, hits mostly inhibitors. hit rate 15% among 420,000; also: nearly all actives have a fitted effect of over 55% in size
#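 Readout: luminescence from CellTiter-Glo after 30 min in the dark at RT. Cells: DT40 Tdp1-/- with stable hTDP1, 400/well. Exposure: compounds alone, ≥48 hr, 37 °C.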
# 12-LOX inh = ALOX12 (human) lipoxygenase inhibition | P18054 | purified 12hLO, xylenol orange hydroperoxide absorbance | Potency, µM (doses to about 108 µM), for inactives: top-dose activity change, negative = inhibition, usual class: inhibitors | hit rate 1.1% among 580,000
#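 Purified human 12hLO at 150 nM in 25 mM Hepes, 0.01% Triton X-100, pH 7.0, preincubated 15 min at room temperature with compound. Reaction started with 40 uM arachidonic acid, 30 min at room temperature. Hydroperoxide measured by Fe-xylenol orange, 573/405 nm absorbance ratio.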
# RORg inh = ROR gamma (mouse) transcription inhibition. P51450. Drosophila S2 Gal4-RORgamma UAS-luciferase reporter, 20 h. Potency, µM (top dose mostly 53.6 µM), without a hit: at the highest dose activity change, negative = inhibition, most hits filed as inhibitors. hit rate 5.4% among 310,000. AID 2551; also: nearly all actives have a fitted effect of over 60% in size
# Target sequence (P51450 whole entry, looked up, the tested form may be a part): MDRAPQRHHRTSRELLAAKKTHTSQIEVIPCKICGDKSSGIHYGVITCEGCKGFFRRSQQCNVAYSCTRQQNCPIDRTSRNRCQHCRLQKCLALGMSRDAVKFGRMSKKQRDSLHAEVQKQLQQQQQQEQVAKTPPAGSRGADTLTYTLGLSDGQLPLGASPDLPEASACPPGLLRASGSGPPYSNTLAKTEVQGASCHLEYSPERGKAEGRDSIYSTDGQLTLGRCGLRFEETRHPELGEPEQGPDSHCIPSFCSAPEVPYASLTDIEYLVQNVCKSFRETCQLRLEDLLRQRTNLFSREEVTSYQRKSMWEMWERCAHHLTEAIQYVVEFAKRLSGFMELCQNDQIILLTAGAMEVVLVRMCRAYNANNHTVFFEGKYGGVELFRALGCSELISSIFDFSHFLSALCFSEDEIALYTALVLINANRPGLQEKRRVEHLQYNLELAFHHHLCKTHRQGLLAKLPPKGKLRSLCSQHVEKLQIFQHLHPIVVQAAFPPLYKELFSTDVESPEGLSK
#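 Drosophila Schneider cells stably carrying a metallothionein-driven Gal4 DBD–ROR gamma fusion and a UAS-Photinus luciferase reporter were exposed to compound for 1 hr, then induced with copper sulfate (700 uM final) for 20 hr at ambient temperature before luminescence reading.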
# ELG1 repair inh = inhibitors of ELG1-dependent DNA repair in HEK293T cells; hit rate 2.3% among 330,000; Potency, µM (series often up to 46.1 µM), for inactives: at the top dose activity change, negative = inhibition, most hits filed as inhibitors; AID 504467; HEK293T ELG1-luciferase reporter, luminescence, 16 h; DNA damage induced by 5-fluorouridine; also: nearly all actives have a fitted effect of over 55% in size
#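 Step one: seed 2,000 cells per well. Step two: pin-transfer compound or DMSO alongside 5-fluorouridine. Step three: incubate 16 hr, 37 °C, 5% CO2. Step four: add ONE-Glo, wait 30 min, read luminescence.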
# TDP1 cell CPT = DT40-hTDP1 cell growth loss with CPT. chicken DT40 Tdp1-/-;hTDP1 cells + 20 nM CPT, ATP luminescence, 48 h. Potency, µM (series often up to 46.2 µM), without a hit: at the highest dose activity change, negative = growth inhibition, actives largely listed as inhibitors. hit rate 12% among 420,000. AID 686979; also: nearly all actives have a fitted effect of over 55% in size
#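 Chicken DT40 Tdp1-/- cells stably complemented with human TDP1 were seeded at 400 cells/well in medium containing 20 nM camptothecin, exposed to pin-transferred compounds, and grown at 37 °C for at least 48 hr. Viability was read as ATP luminescence.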
# The depositor's hits bear a star; ? = inconclusive; nt = no result given; [ ] = dose if it differs, or a comment. Calls follow the shape of the dose curve; as a rule, active = well fitted curve in the direction sought with a large enough effect; inconclusive = small, poorly fitted or top-dose-only effect, or another doubt; inactive = no such curve, though single readings can be large; an effect the other way counts as inactive or inconclusive. % is scaled to controls: 0 for no effect and ±100 for the full control effect; potency is read from the fitted curve at half-maximal effect.
SMILES,VP16 counter,DT40 TDP1 no CPT,12-LOX inh,RORg inh,ELG1 repair inh,TDP1 cell CPT
CCC(Oc1ccccc1F)C(=O)NCc1csc(-c2ccccc2)n1 (stereo not drawn),nt,nt,29.8%,nt,nt,nt
O=[N+]([O-])c1ccc(N2CCN(c3nc(-c4ccc(Cl)cc4)cs3)CC2)cc1,-1.0%,11.6µM*,-12.3%,-19.8%,?,?
Cc1ccc(NS(=O)(=O)c2ccc(OCC(=O)NCc3ccccn3)cc2)cc1,nt,4.61µM*,457.7%,nt,nt,3.66µM*
COc1ccccc1/C=C/C(=O)Nc1cccc(C(C)=O)c1,?,?,-0.3%,-14.9%,-4.9%,?
CCc1ccc(NCc2cc3cc4c(cc3n(CC(=O)Nc3ccc(OC)cc3)c2=O)OCO4)cc1,nt,4.61µM*,0.8%,nt,nt,?
O=C(c1cccc(F)c1)N1CCC2(CC1)CCN(c1ccccn1)CC2,2.0%,?,3.9%[57.4 µM],-21.4%,nt,?
O=C(c1cccc(-n2cnnc2)c1)N(Cc1ccc2[nH]ccc2c1)C1CC1,nt,nt,10.2%,nt,nt,nt
N#CC1=C2N=C(N)c3ccccc3N2C2=C(C(=O)CCC2)C1c1ccccc1F (stereo not drawn),1.0%,-9.8%,64.0%,7.8%,-5.6%,6.6%
CC(=O)N1CCCc2cc(S(=O)(=O)N(C)CC(=O)Nc3ccc(Cl)cc3C)ccc21,nt,23.1µM*,?,nt,nt,23.1µM*
CC(C)c1ccc(N(CC(=O)N/N=C/c2ccc(OC3CSC3)cc2)S(=O)(=O)c2ccccc2)cc1,-7.3%,?,-18.2%,4.6%,-3.3%,23.1µM*
CC1CCC(C(C)C)C(OCC(O)CNC(C)C)C1 (stereo not drawn),-11.3%,?,-5.0%,-17.1%,?,23.1µM*
CCOC(=O)c1cnc(-n2nc(C)cc2C)nc1NNc1nc(-c2ccccc2)cc(-c2ccccc2)n1,0.708µM*,3.26µM*,nt,0.794µM*,5.17µM*,3.66µM*
Oc1c(N=NC(=S)Nc2ccccc2F)c2ccccc2n1Cc1ccccc1F,3.98µM*,7.31µM*,-8.6%,2.51µM*,?,16.4µM*
CCOC(=O)N1CCN(S(=O)(=O)c2ccc3c(c2)SC(C)C(=O)N3)CC1 (stereo not drawn),?,9.2µM*,0.0%,?,?,13µM*
Cc1sc2ncnc(N3CCC(C(=O)N(C)CC(=O)Nc4cccc(F)c4)CC3)c2c1C,nt,13µM*,-0.1%,nt,nt,9.2µM*
O=C1NC[C@H](Cc2ccc(O)cc2)N(CCc2cccc3ccccc23)C1=O,-1.9%,-28.5%,-5.4%,-3.6%,?,?
CCCOc1ccc(C(=O)NCc2cccnc2)cc1,5.3%,-17.0%,22.1%,14.9%,8.2%,?
COc1cc(C(=O)NC(=S)NCc2ccncc2)cc(OC)c1OC,nt,20.6µM*,?,nt,nt,?
CNS(=O)(=O)c1cccc(C(=O)OCC(=O)Nc2ccc(-c3nc4ccc(C)cc4s3)cc2)c1,?,?,nt,0.224µM*,?,?
CCOC(=O)c1sc(=S)n(-c2ccccc2)c1SC,-14.8%,-23.2%,-3.8%,-39.4%,-1.5%,-18.4%
Cc1ccccc1NC(=O)CSc1nnc(-c2ccoc2C)n1CCc1ccccc1,2.6%,?,8.5%,27.7%,-21.3%,?
Cc1cc(CS(=O)(=O)Cc2ccc(Cl)cc2)on1,nt,nt,37.3%,nt,nt,nt
CCc1ccc2occ(CC(=O)Nc3sc4c(c3C(=O)OC)CCC4)c2c1,nt,18.4µM*,-11.3%,nt,nt,13µM*
O=C(Nc1ccc(NC(=O)C2CC2)nc1)c1ccccc1F,15.4%,-15.2%,?,43.1%,?,4.6%
CC(=O)N1CCc2cc(CNS(=O)(=O)c3cccs3)ccc21,nt,-1.3%,-21.9%,nt,nt,0.0%
SMILES,VP16 counter,DT40 TDP1 no CPT,12-LOX inh,RORg inh,ELG1 repair inh,TDP1 cell CPT
CC(=O)c1ccc(NC(=O)c2ccc(C)c(S(=O)(=O)N3CCOCC3)c2)cc1,7.2%,?,-1.9%,1.6%,?,1.4%
COc1ccc2oc(C(=O)Nc3ccc(S(=O)(=O)N(C)C4CCN(C)CC4)cc3)c(C)c2c1,-8.1%,18.4µM*,94.1%,-10.0%,11.3%,?
COc1ccccc1CNC(=O)C(C)NS(=O)(=O)c1ccc(Br)cc1 (stereo not drawn),-0.1%,?,-23.9%,-24.3%,-12.1%,-10.8%
N#Cc1cccnc1N1CCN(C(C(=O)NC2CCCC2)c2ccco2)CC1 (stereo not drawn),nt,?,-22.6%,nt,nt,-6.1%
Cc1cccc(Nc2nnc(SCC(=O)Nc3ccccc3[N+](=O)[O-])s2)c1,3.0%,16.4µM*,-6.7%,-14.3%,-16.1%,?
COc1ccc(C(CCN2CCOCC2)c2c(OC)cc(OC)c3c(-c4ccccc4)cc(=O)oc23)cc1 (stereo not drawn),?,8.2µM*,-19.4%,?,-7.7%,6.51µM*
S=C(Nc1cccnc1)NC1CCCCCCC1,22.4µM*,-28.7%,-8.1%,?,4.6%,0.8%
Cc1ccc(CCNC(=O)C2CCCN(c3nnc(C)c4c(C)n(-c5ccccc5)nc34)C2)cc1 (stereo not drawn),nt,?,-13.8%,nt,nt,23.1µM*
O=c1c2ccccc2sn1-c1ccc(S(=O)(=O)N2CCCC2)cc1,-15.5%,5.17µM*,-78.5%,24.5%,15.8%,3.26µM*
CCS(=O)(=O)NC(C)C(=O)O (stereo not drawn),nt,nt,5.6%,nt,nt,nt
CCC(CC)CN1CC2(CCN(C(=O)c3cn4cccnc4n3)CC2)OC1=O,nt,nt,39.0%,nt,nt,nt
O=S(=O)(Nc1ccc(N2CCCCC2)cc1)c1ccccc1,-1.3%,?,4.5%,27.3%[10 µM],?,?
COc1ccc(CCNS(=O)(=O)c2ccc3c(c2)NC(=O)CCS3)cc1OC,-13.3%,?,-12.5%,21.4%,-3.2%,11.6µM*
COc1ccc2c(c1OC)C(CC(C)=O)N1CCc3cc4c(cc3C1C2=O)OCO4 (stereo not drawn),nt,nt,-17.1%,nt,nt,nt
O=C1/C(=C/c2ccc([N+](=O)[O-])cc2)Oc2cc(O)ccc21,?,7.31µM*,-42.3%,?,?,?
CCOC(=O)c1cnc(-n2nc(C)cc2C)nc1Nc1cccc(C(=O)O)c1,5.2%,-22.0%,?,-3.3%[10 µM],?,-9.7%
CC1(C)Oc2ccc3ccc(=O)oc3c2/C(=C/Nc2cccc(O)c2)C1=O,?,20.6µM*,?,-20.4%,?,?
CCCn1c(=N)n(CC(O)c2ccc(C)cc2)c2ccccc21 (stereo not drawn),0.1%,23.1µM*,13.3%,6.2%,11.5%,?
CC(C)NCC(O)COC1C2CC3CC(C2)CC1C3 (stereo not drawn),-1.5%,16.0%,-0.2%,29.9%,-3.9%,20.9%
Cc1noc(C)c1COc1ccccc1C(=O)N(C)Cc1ccc(C(C)(C)C)cc1,nt,6.51µM*,?,nt,?,7.31µM*
COc1cc(C(C)=O)ccc1OCC(O)CN(C)Cc1sccc1C (stereo not drawn),nt,nt,-8.9%,nt,nt,nt
